# Out of some 69,000 compounds screened, about 8,600 (12%) showed an effect of 50% or more. The list comes from a sample in which strong results are over-represented; it also holds similar structures and randomly drawn compounds.
# Tested on: Plasmodium berghei
# Assay: Screen against P. berghei liver stage (PbLuc), transformed with Luciferase, at 10uM
# Format: functional, HepG2
# Conditions: tested at 10 uM
row,Structure (SMILES),INHIBITION [%]
1,CC(=O)N1CCC(c2nc3ccc(-c4cccc(F)c4)cn3n2)CC1,79.2
2,COc1ncccc1CN1CCC2(CC1)COCCN2C,70.4
3,CC(Nc1cnn(C)c(=O)c1Cl)c1ccc(F)cc1 (configuration not stated),65.9
4,O=C(C(CNCc1cccs1)c1ccccc1)N1CCOCC1 (configuration not stated),5.85
5,CS(=O)(=O)c1ccc(C(=O)N2CCCC(n3ccnc3)C2)cc1 (configuration not stated),-9.76
6,COc1c(C(=O)NCC2CCCO2)nnn1Cc1ccccc1 (configuration not stated),-14.7
7,CS(=O)(=O)N[C@H]1CCO[C@]2(CCN(C(=O)c3ccccn3)C2)C1,4.27
8,O=C(CC1CCN(c2ncnc3cccc(F)c23)CC1)N1CCCC1,-18.5
9,COCCCSc1ccc(NCc2ccc(C)cn2)cc1,72.2
10,COCCN1Cc2ccccc2C2(CCN(C(=O)c3ccno3)CC2)C1,-1.36
11,Cc1nn(C(=O)c2cccnc2)c(C)c1C,64.6
12,Cc1cccc(CN2C(=O)CCC23CCN(C(=O)NC(C)C)CC3)n1,-40.5
13,CC(C)c1nccn1C1CCCN(C(=O)CN(C)C2CC2)C1 (configuration not stated),19.6
14,Cc1ncn(CCNC(=O)Nc2ccccc2)c(=O)c1C,-10.6
15,c1ccc(CCNCC2Cn3nncc3CO2)cc1 (configuration not stated),33
16,CSCC(C)(O)CNS(=O)(=O)Cc1ccc(F)cc1 (configuration not stated),33.7
17,Cc1cc(NCCC(=O)NC2CCS(=O)(=O)C2)nc(-c2ccncc2)n1 (configuration not stated),15.7
18,O=C(c1ccco1)N1CCOCC2(C1)CN(c1ccoc1)C(=O)CO2 (configuration not stated),-8.28
19,CCNc1cc2c(nn1)CCN(C(=O)C(C)c1c(C)noc1C)C2 (configuration not stated),31.9
20,COc1cc(NC(=O)NCc2nccn2C)ccc1Br,50.8
21,Cn1cccc1C(=O)N1C[C@@H](OCc2cccnc2)[C@H]2OCCC[C@H]21,41.3
22,CCN(CC)c1ncnc2c(C)nn(CC)c12,35.4

row,Structure (SMILES),INHIBITION [%]
1,O=C(c1cccc(F)c1)N1CCN2C[C@H](OCc3cccnc3)C[C@H]2C1,17.1
2,Cc1cc(NS(=O)(=O)c2ccccc2F)ccc1-n1cccc1C(=O)O,-19.7
3,c1cncc(C(Cn2cnnc2)N2CCOCC2)c1 (configuration not stated),7.31
4,O=C(CN1C(=O)c2ccccc2CS1(=O)=O)c1ccccc1,74.2
5,COc1ncccc1CNC(=O)NCCNS(C)(=O)=O,-9.37
6,Cn1cnc2c1C(COCC1CC1)CN(Cc1ccc3c(c1)OCO3)C2 (configuration not stated),63.5
7,CCC(Nc1cccc(Oc2ccc(C#N)cc2)c1)C(N)=O (configuration not stated),29.6
8,Cc1cccc(-n2c(C)cc(C(=O)N3CCn4c(C)nnc4C3)c2C)c1,35.3
9,Cn1cnc2c1C(C(=O)N1CCCO1)N(C(=O)c1ccccc1)CC2 (configuration not stated),70.4
10,CC(CNC(=O)N1CCS(=O)(=O)CC1)Cc1cccs1 (configuration not stated),16.1
11,Cc1ccc(NC2CCN(C(=O)c3ccc(F)c(C)c3)CC2)nn1,47.1
12,COc1ccccc1CN(C)C(=O)C[S+]([O-])Cc1cc(C)on1 (configuration not stated),5.29
13,CCOCC1CN(S(=O)(=O)CC)Cc2cnn(CC3CC3)c21 (configuration not stated),31.7
14,COCC(=O)N1CCc2nc(C(=O)N(C)C)sc2CC1,-6.46
15,CN(CC(=O)N1CCN(CC(C)(C)O)CC1)c1ccc(Cl)cn1,25
16,CN(Cc1cc(=O)c(O)co1)C1CCN(c2ccc(F)cc2)CC1,53.5
17,N#Cc1cn(C2CC2)c(=O)n(CC(O)c2ccccc2C(F)(F)F)c1=O (configuration not stated),29.4
18,Fc1ccc(C2CN(c3ncnc4[nH]ncc34)CCO2)cc1 (configuration not stated),40.8
19,O=C([C@@H]1CCO[C@@H]2CCN(Cc3ccco3)C[C@H]21)N1CCCCO1,29.8
20,CN1CCN(C)C2(CCN(C(=O)CC(F)(F)F)CC2)C1=O,27.5
21,Cc1nc2ccc(C(=O)N3CCN(CCO)[C@@H]4CS(=O)(=O)C[C@@H]43)cc2o1,22.3
22,COc1ccc(C2=NOC(C#N)C2)cc1 (configuration not stated),15.9

row,Structure (SMILES),INHIBITION [%]
1,CC(C)N(C)C(=O)C1CCN(Cc2cc3c(cc2O)CCC3)CC1,33.6
2,COc1cccc(CCC2CCCN(C(=O)c3ccccn3)C2)c1 (configuration not stated),43.7
3,Cc1c(Br)c(C(=O)NC(C)c2ccccc2)nn1C (configuration not stated),-38.2
4,Cc1cc(NC(=O)CN2CCOC(CN(C)C)C2)n(C)n1 (configuration not stated),4.35
5,O=C(NCC1CC1)[C@H]1C[C@H]2OCC[C@H]2N(Cc2ccoc2)C1,35.3
6,CN1CCc2c(C#N)c(NCCN3CCOCC3)n3cnnc3c2C1,35
7,Cc1cc(-c2cnc(NC3CCCC3)nc2-c2ccoc2)on1,41.2
8,Cc1n[nH]c(C2CN(C(=O)COCC(F)(F)F)CCO2)n1 (configuration not stated),32.2
9,CCC(c1ccc(F)cc1F)N1CCN(CCO)CC1 (configuration not stated),48.1
10,c1ccc2c(N3CCCC3Cn3cccn3)ncnc2c1 (configuration not stated),76.9
11,O=c1c(=CS(=O)(=O)Nc2ccccc2)[nH]c(=O)n2cccc12,-63.5
12,CCc1ncnc2c1CCN(CCOC)CC2,32.5
13,CCNc1ncc(C(=O)NCCc2csc(CSC)n2)cn1,51.8
14,N#CC1(C(=O)N2CCOC(c3ccc(F)cc3)C2)CCCCC1 (configuration not stated),-14.2
15,O=C(c1ccc(O)nc1)N1Cc2ccccc2OC2(CCOCC2)C1,25.6
16,Cc1noc(C(C)N2CCN(c3ccc(C#N)cn3)CC2)n1 (configuration not stated),-5.78
17,CN(C)c1cc(C(=O)N2CCCN(Cc3cscn3)CC2)ccn1,20.1
18,COc1ccc(OC)c([C@@H]2N[C@H](c3nccs3)Cc3ccsc32)c1,43.4
19,COc1ccc(C(O)CNC(=O)NCCc2csc(C)n2)cc1 (configuration not stated),44.1
20,O=c1[nH][nH]cc1-c1ccnc(NCCCN2CCOCC2)n1,39.7
21,CCOC(=O)C1(Cc2cccc(OC)c2)CCN(Cc2ccon2)CC1,55.7
22,COCCC(=O)N1CCCC(c2n[nH]cc2C)C1 (configuration not stated),36

row,Structure (SMILES),INHIBITION [%]
1,CCn1cc(CN2CCCN(C(=O)c3ccco3)CC2)cn1,-61.4
2,O=C(Nc1cccnc1-n1cc(Cl)cn1)C1CCCC1,48
3,Cn1cc(CC(=O)N2CCCC(c3cc(C(F)(F)F)[nH]n3)C2)cn1 (configuration not stated),7.97
4,CCC(C)NC(=O)Nc1ccc(CN2CCOC2=O)cc1 (configuration not stated),29
5,Cc1ncc(-c2ccnc(SCCN)n2)c(-c2ccco2)n1,42.6
6,c1cnc(N2CCOCC3(CCCN(Cc4cccs4)C3)C2)nc1 (configuration not stated),67.2
7,C1CN(CC2CCOCC2)Cc2c(COCC3CC3)nnn2C1,8.03
8,CC1(C)Cc2nc(C(C)(C)C)ncc2C(NC(=O)C2(N)CC2)C1 (configuration not stated),-10.9
9,Cc1cc(-c2cccc(-c3ccn(CCCO)n3)c2)nc(N(C)C)n1,-22.8
10,Cc1noc(C2(C)CCCN(C(=O)c3cccnc3)C2)n1 (configuration not stated),25.6
11,O=C(c1nc(=O)[nH][nH]1)N1CCCC(c2cc(C(F)(F)F)[nH]n2)C1 (configuration not stated),29.1
12,CC(C)c1nc(CSc2nnc(-c3cccs3)n2CC(N)=O)no1,-49.7
13,O=C1CO[C@@H]2CN(S(=O)(=O)c3ccc(F)cc3)C[C@H]2N1,82.2
14,CN1CCc2c(sc3c2C(=O)NC(C=Cc2ccccc2)N3)C1 (configuration not stated),-45.3
15,COCc1cn(CC2CCN(Cc3nc(C)c[nH]3)CC2)nn1,-7.85
16,Cn1cc(C(=O)N[C@@H]2CN(Cc3ccoc3)[C@@H]3CCCO[C@@H]32)cn1,35.8
17,N#CCCCOc1cccnc1NC(=O)CC1CCCCC1,20.9
18,CN(C)[C@H]1CN(C(=O)CCc2cccc(F)c2)C[C@@H]1C1CC1,30.9
19,Fc1cnc(N2CCCn3c(nnc3Cn3cccc3)C2)nc1,-23.4
20,Cc1ccc(C(=O)NS(=O)(=O)c2ccccc2C)c(=O)[nH]1,24.6
21,COc1ccc(CNc2cnn(CC(F)F)c2)cc1,64.9
22,CC(c1nc(C(C)(C)C)no1)N1CCN(Cc2ccc(C#N)cc2)CC1 (configuration not stated),-4.94

row,Structure (SMILES),INHIBITION [%]
1,CC(=O)N1CCC(c2nnc3ccc(C(=O)NCCN(C)C)cn23)C1 (configuration not stated),59.3
2,CCN(CC)[C@@H]1CN(C(=O)c2ccc(C#N)cc2)[C@@H]2CCCO[C@H]12,73.6
3,Cc1cn(-c2ccccc2)nc1NS(=O)(=O)c1cccc(C(=O)O)c1,40.9
4,CCCn1cnnc1CNC1CCCC1,9.91
5,CCCc1nnc2sc(-c3cc(C(C)C)n[nH]3)nn12,35.7
6,CS(=O)(=O)NCC1CCCCN1C(=O)c1cccc(C(F)(F)F)c1 (configuration not stated),30.6
7,CC(C)c1nc(C2CCCN(C(=O)c3ccc4c(c3)COC4)C2)no1 (configuration not stated),1.75
8,Cc1c[nH]c(CN(C)C(C(=O)O)c2c(F)cccc2Cl)n1 (configuration not stated),16.5
9,O=C(c1ccncc1)N1CCC2(CC1)CCN(C(=O)c1cccnc1)C2,53.9
10,CC1=Nc2c(c(=O)[nH]n2C2CCCCC2)C(c2ccc(C(=O)O)cc2)S1 (configuration not stated),36.55
11,c1cc2c(cc1CN1CCC(Cc3noc(C4CC4)n3)CC1)OCCO2,-5.26
12,C[C@H](c1ccc(F)cc1)n1c(C2CCC2)n[nH]c1=O,-6.59
13,COc1ccc(-c2n[nH]c(C)c2CC(=O)NCC2CCCO2)cc1 (configuration not stated),39.7
14,Cc1nc(COC[C@H]2CCC[C@]23CN(C2CCOC2)CCO3)cs1 (some centres not stated),49.7
15,C[C@]1(O)CN(Cc2cscn2)CC[C@@H]1Oc1cccc(F)c1,38.2
16,CN1CCN(C[C@H]2OC[C@@H]3CCN(C(=O)c4cnccn4)C[C@@H]32)CC1,31.4
17,Cc1ncnc2c1CCN(C(=O)c1ccncc1)CC2,19.5
18,Cn1cc2ncn(CCNc3cccnc3)c(=O)c2n1,31.6
19,CC(C)CC(=O)N1CCc2nc(N3CCOCC3)nc(NC(C)C)c2C1,52.9
